The full list was thinned out, with hits kept by preference.
ALOX12 inh: inhibitors of human 12S-lipoxygenase ALOX12 | P18054 | purified 12hLO, xylenol orange hydroperoxide absorbance | Potency, µM (series often up to 108 µM), actives largely listed as inhibitors | 1.1% of 580,000 active | AID 1671190
Target sequence (P18054 whole entry, looked up): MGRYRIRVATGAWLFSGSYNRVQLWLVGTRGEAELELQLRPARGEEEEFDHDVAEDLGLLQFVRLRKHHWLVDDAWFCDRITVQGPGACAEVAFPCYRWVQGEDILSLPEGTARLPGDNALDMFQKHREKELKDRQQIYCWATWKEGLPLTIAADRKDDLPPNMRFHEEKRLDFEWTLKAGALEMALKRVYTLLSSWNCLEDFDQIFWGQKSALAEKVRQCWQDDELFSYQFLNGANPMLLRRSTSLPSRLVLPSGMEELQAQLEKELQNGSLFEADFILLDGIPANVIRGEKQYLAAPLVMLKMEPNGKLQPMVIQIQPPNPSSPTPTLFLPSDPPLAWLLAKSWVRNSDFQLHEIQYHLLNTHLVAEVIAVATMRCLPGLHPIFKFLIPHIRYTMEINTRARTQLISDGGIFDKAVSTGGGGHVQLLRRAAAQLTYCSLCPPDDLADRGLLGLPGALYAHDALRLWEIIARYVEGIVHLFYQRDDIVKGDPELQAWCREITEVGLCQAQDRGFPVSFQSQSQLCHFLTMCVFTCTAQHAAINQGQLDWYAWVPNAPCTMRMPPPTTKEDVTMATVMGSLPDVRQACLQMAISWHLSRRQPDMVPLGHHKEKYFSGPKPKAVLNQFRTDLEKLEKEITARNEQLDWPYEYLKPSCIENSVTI
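Purified human 12hLO at 150 nM in 25 mM Hepes, 0.01% Triton X-100, pH 7.0, preincubated 15 min at room temperature with compound. Reaction started with 40 uM arachidonic acid, 30 min at room temperature. Hydroperoxide measured by Fe-xylenol orange, 573/405 nm absorbance ratio.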
HT1080 IDH1KD tx: HT-1080 IDH1 knockdown cell toxicity (counter line) | HT-1080 IDH1 knockdown viability, ATP luminescence, 48 h | Potency, µM (highest dose often 46.1 µM), usual class: cytotoxic | 2% of 360,000 active | AID 686971
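HT-1080-IDH1KD cells (IDH1 knocked down), 750/well in RPMI with 5% FBS, treated with compound 48 h at 37 degrees C. Viability by CellTiter-Glo luminescence, normalised to DMSO and no-cell wells; concentration-response curves classed.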
TDP1 cell CPT: DT40-hTDP1 cell growth loss with CPT; chicken DT40 Tdp1-/-;hTDP1 cells + 20 nM CPT, ATP luminescence, 48 h; Potency, µM (series often up to 46.2 µM), actives largely listed as inhibitors; 12% of 420,000 active; further: nearly all actives have a fitted effect of over 55% in size
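Chicken DT40 Tdp1-/- cells complemented with human TDP1, 400 cells/well, exposed to compounds plus 20 nM camptothecin for at least 48 h at 37 C; viability read as ATP content by CellTiter-Glo luminescence.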
IL1B secr inh: blocks inflammasome-driven IL-1 beta release; THP-1 LPS/ATP IL-1B secretion, AlphaLISA, 16 h; hits give low values; activity change, % at 57.5 µM; 4.7% of 360,000 active; AID 743279; in the data active means activity change below about -50%; inconclusive means mostly about -30% to -49%
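Secreted IL-1B measured by AlphaLISA bead assay after 16 h compound exposure of THP-1 cells; compounds (final up to 57.5 uM) added 1 h before LPS (250 ng/mL) and ATP (1.25 mM) stimulation; lower signal means less secretion.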
TDP1 cell noCPT: qHTS for Inhibitors of human tyrosyl-DNA phosphodiesterase 1 (TDP1): qHTS in cells in absence of CPT. Potency, µM (series often up to 46.2 µM), usual class: inhibitors. DT40 Tdp1-/- hTDP1 cells, no CPT, ATP luminescence, 48 h. AID 686978, 2013. 15% of 420,000 active; further: nearly all actives have a fitted effect of over 55% in size
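No-CPT arm: Tdp1-/-;hTDP1 DT40 cells (400/well) plus compounds, incubated ≥48 hr at 37 °C. Readout CellTiter-Glo luminescence.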
HT1080NT lethal: kills 2HG-producing HT-1080-NT fibrosarcoma cells | HT-1080-NT fibrosarcoma viability, CellTiter-Glo ATP luminescence, 48 h | Potency, µM (top dose mostly 46.1 µM), usual class: cytotoxic | 1.6% of 360,000 active | AID 686970;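 further: NT is the 2HG producing partner of a matched IDH1 knockdown line; nearly all actives have a fitted effect of over 55% in size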
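HT-1080-NT fibrosarcoma cells (2HG-overproducing), 750 cells/well in RPMI with 5% FBS, dosed after 2 h and incubated 48 h at 37C. CellTiter-Glo luminescence normalized to DMSO and no-cell wells; concentration-response curves fitted and classed.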
Numbers stand for hits; . = inactive; ? = inconclusive; / = not tested or not shown; [ ] = another dose, or the depositor's remark. Unless noted, the call rests on the fitted dose curve; in most records, active means well fitted curve in the direction sought with a large enough effect; inconclusive means small, poorly fitted or top-dose-only effect, or another doubt; inactive means no such curve, though single readings can be large; an effect the other way counts as inactive or inconclusive.

SMILES | ALOX12 inh | HT1080 IDH1KD tx | TDP1 cell CPT | IL1B secr inh | TDP1 cell noCPT | HT1080NT lethal
CC(=O)N(Cc1ccc(F)cc1)C1=C(NCc2ccccc2)C(=O)c2ccccc2C1=O | / | 5µM | 1.6µM | -93 | 1.3µM | 4.5µM
Cc1cc(C)c(OCC(=O)N(Cc2ccc(N(C)C)cc2)Cc2ccco2)c(C)c1 | . | / | 12µM | / | 7.3µM | /
CCOC(=O)C1=C(C)N=c2s/c(=C\c3cc(OC)c(OC)c(OC)c3)c(=O)n2C1/C=C/c1ccccc1 (stereo not drawn) | . | . | . | . | ? | .
O=C(OCc1ccccc1)N1CCCN(c2cc(C3CC(O)C3)ncn2)CC1 (stereo not drawn) | . | / | / | / | / | /
CS(=O)(=O)N(CC(=O)Nc1ccccc1C(=O)NCc1ccco1)c1ccccc1F | . | . | . | . | . | .
COCCOCCCNC(=O)CCNC(=O)c1ccc(C(C)(C)C)cc1 | . | / | / | / | / | /
CC(=O)CCc1ccc(OCC(O)CNCCOc2ccc(C)cc2)cc1 (stereo not drawn) | . | . | . | ? | . | .
O=C(COc1ccc2ccc(=O)oc2c1)NCc1cccs1 | . | / | / | / | / | /
COc1ccc(C)c2sc(=NC(=O)c3cccc(N4C(=O)CCC4=O)c3)n(C)c12 | . | . | . | . | . | .
O=C1c2ccccc2N2C(=O)c3ccccc3C2N1O (stereo not drawn) | . | . | . | . | . | .
CCN(CC)C(=O)[C@H]1CC(CC(=O)NCc2cccc(C(F)(F)F)c2)C(=O)N2CCc3c([nH]c4ccccc34)[C@]12C (stereo partly drawn) | . | . | 15µM | ? | 21µM | .
Cc1sc2ncnc(N3CCN(S(=O)(=O)c4ccccc4)CC3)c2c1C | / | . | 8.2µM | . | 6.5µM | .
Cc1ccc(Oc2ncnc3c2cnn3-c2ccccc2)cc1 | . | / | / | / | / | /
Cc1c(CCO)sc[n+]1CC(=O)OCCC12CC3CC(CC(C3)C1)C2 | . | . | ? | . | ? | .
COC(=O)c1ccc(/C=N/OCc2ccc(C(=O)OC)cc2)cc1 | . | / | / | / | / | /
COc1cc(CN2CCOc3ccc(C(O)c4cccnc4)cc3C2)cc(OC)c1 (stereo not drawn) | . | / | .[9.04 µM] | / | . | /
O=S(=O)(NCCCO)c1ccc(Cl)c2ccccc12 | . | / | / | / | / | /
CC(C)Nc1nc(SC(C)C(=O)Nc2ccccc2)nc(N(C)C)n1 (stereo not drawn) | . | . | . | -86.7 | . | .
CC(C)NC(=O)CON=C1c2ccccc2-c2ccccc21 | . | / | / | / | / | /
C[C@@H]1CCCCO[C@@H](CN(C)Cc2ccc(Cl)c(Cl)c2)[C@@H](C)CN([C@H](C)CO)C(=O)c2cc(NC(=O)Nc3ccccc3)ccc2O1 | . | ? | 23µM | ? | 21µM | ?
CN(C)c1ccc(C(=S)N2CCN(c3ccc([N+](=O)[O-])cc3)CC2)cc1 | ? | . | 15µM | . | 21µM | .
CCN1CCN(Cc2ccc(CNC(=O)CC(F)(F)F)cc2)CC1 | . | / | / | / | / | /
S=c1nc[nH]c2c1sc1nc(N3CCOCC3)c3c(c12)CCCC3 | ? | . | ? | . | 23µM | .
CCOc1ccc(OCC)c(-c2c(=O)n(OCc3ccc(C(C)(C)C)cc3)c3ccccc3[n+]2[O-])c1 | . | . | 21µM | . | 18µM | .
NC(=O)c1ccsc1NC(=O)COC(=O)/C=C/c1ccccc1[N+](=O)[O-] | . | . | ? | . | 16µM | .
SMILES | ALOX12 inh | HT1080 IDH1KD tx | TDP1 cell CPT | IL1B secr inh | TDP1 cell noCPT | HT1080NT lethal
CN(/C=C/C(=O)/C=C/N(C)c1ccccc1)c1ccccc1 | 16µM | / | / | / | / | /
CCOc1cc(NC(=S)Nc2cccc(OC)c2)c(OCC)cc1NC(=O)c1ccc(C)cc1 | . | ? | ? | . | 20.6µM | ?
Cc1cccc(-c2noc(-c3ccc(N4CCN(C)CC4)c([N+](=O)[O-])c3)n2)c1 | ? | / | ? | / | 23µM | /
Cc1ccccc1NC(=O)c1c(C)[nH]c(=S)c(C#N)c1-c1ccco1 | . | . | . | . | . | .
CCN(CC)C1CCN(C(=O)c2cc(COc3ccccc3SC)on2)C1 (stereo not drawn) | ? | . | . | . | . | .
O=[N+]([O-])c1ccc(Nc2nc(N/N=C/c3cccc(F)c3)nc(N3CCCC3)n2)cc1 | ? | . | 6.5µM | ? | 8.2µM | .
COC(=O)c1cc(=O)n(CCc2ccc(OC)c(OC)c2)c(=Nc2ccc(F)c(Cl)c2)s1 | . | ? | ? | -104 | ? | 16µM
CCOCCCNC(=O)c1cccc(OC2CCN(S(C)(=O)=O)CC2)c1 | . | . | . | . | . | .
COc1cccc(CNC(=O)c2cccn2-c2nnc(N3CCCC3)s2)c1 | . | / | ? | / | ? | /
CN1C(=O)[C@H]2[C@@H](c3ccc(C(F)(F)F)cc3)N[C@]3(CCCN(Cc4cccn4C)C3=O)[C@H]2C1=O | ? | . | 23µM | . | 16µM | .
COc1cc(CN(C(=O)c2ccc(OC(C)C)cc2)C2CCS(=O)(=O)C2)cc(OC)c1OC (stereo not drawn) | . | / | . | / | . | /
CCC(=O)N1CCc2cc(S(=O)(=O)NCCC(=O)N3CCN(c4ccccn4)CC3)ccc21 | . | . | . | . | ? | .
CCN(CC)c1ccc(/C=C/C(=O)c2ccc(Br)cc2)cc1 | . | . | 16.4µM | -64.6 | ? | .
CCN(CC)C(=O)[C@H]1C[C@H](CC(=O)NCc2ccc(OC)c(OC)c2)C(=O)N2CCc3c([nH]c4ccc(Cl)cc34)[C@]12C | . | ? | ? | . | 23µM | ?
O=C(O)c1[nH]ncc1CN1CCc2[nH]nc(-c3ccc(-c4ccccc4)cc3)c2C1 | . | / | / | / | / | /
Cc1ccc(S(=O)(=O)Nc2ccc(-c3ccc(N4CCCCCC4)nn3)cc2)cc1C | . | / | 2.9µM | / | . | /
CCCNC(=O)c1c(NC(=O)C2COc3ccccc3O2)sc2c1CCCC2 (stereo not drawn) | . | . | 12µM | . | ? | ?
COc1ccccc1NC(=O)Nc1nnc(Cc2ccccc2F)s1 | . | ? | . | . | ? | ?
Cc1ccc(C(=O)OCC(=O)Nc2c(C)n(C)n(-c3ccccc3)c2=O)cc1[N+](=O)[O-] | . | . | . | . | . | .
CCOC(=O)c1ccccc1NC(=O)N1CCC(N2CCN(Cc3ccccc3)C(=O)C2=O)CC1 | . | / | . | / | . | /
O=C(c1ccc(F)cc1)C1CCN(CCn2c(=S)[nH]c3ccccc3c2=O)CC1 | . | / | ? | / | 15µM | /
N#Cc1nc(-c2ccco2)oc1N1CCN(C(=O)c2cccc(Cl)c2)CC1 | . | / | / | / | / | /
CCc1nc(-c2c3n(c(=O)n(Cc4cccc(Br)c4)c2=O)CCCC3)no1 | . | / | / | / | / | /
C#CCN(C[C@@H]1[C@@H](OC(=O)NCc2ccc(OC)c(OC)c2)[C@@H](OC(=O)NCc2ccc(OC)c(OC)c2)Cn2c(=O)n(CCCCCC)c(=O)n21)S(=O)(=O)c1ccc(C)cc1 | . | . | . | . | . | .
CC(C)(C)c1ccc(/C=C2/SC(N3CCCC3)=NC2=O)cc1 | ? | 18µM | . | / | ? | 16µM
